Hits are enriched below; roughly 3% of the tested compounds scored in any of these assays.
Sm TGR block – blocks Schistosoma mansoni thioredoxin glutathione reductase; Potency, µM (doses to about 114 µM), without a hit: at the top dose activity change, negative = inhibition, hits mostly inhibitors; purified TGR, DTNB reduction, TNB absorbance 405 nm; Q962Y6; 360,000 tested, 3% active; active means well fitted inhibition curve with a large enough effect; inconclusive means small, poorly fitted or top-dose-only effect; inactive means no such curve, though single readings can be large or run the other way; further: on the % scale 0 is the no-effect control and ±100 the full control effect; nearly all actives have a fitted effect of over 60% in size
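Kinetic colorimetric format: TGR-catalysed, NADPH-driven DTNB reduction monitored via TNB absorbance. Enzyme dispensed at 20 nM; compound exposure 15 min at room temperature before reaction start.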
SARS PLpro yeast – inhibitors of SARS-CoV papain-like protease in yeast. AID 485353. Potency, µM (doses to about 32.9 µM), inactives show top-dose activity, positive = growth rescue, hits mostly activators. 330,000 tested, 0.19% active. S. cerevisiae expressing SARS-CoV PLpro, growth rescue; calls by dose curve; further: 0% is about no effect; nearly all actives have a fitted effect of over 55% in size
Numbers without * were called inactive; ? = inconclusive; . = not tested or not shown. Potency means the concentration at half of the fitted maximal effect.

SMILES | Sm TGR block | SARS PLpro yeast
Cc1nnc(SCc2ccc(F)cc2Cl)s1 | 14.8% | -0.6%
O=C(COc1ccc(F)cc1)NN1C(=O)CSC1=S | -5.3% | 0.6%
Cc1ccc(C2/C(=C(\O)c3ccc4c(c3)OCCO4)C(=O)C(=O)N2CCCN(C)C)o1 (stereo not drawn) | -32.2% | -2.7%
CC1=C(C(=O)Nc2cccnc2)C(c2cccc(F)c2)n2nc(SCc3ccccc3F)nc2N1 (stereo not drawn) | -4.6% | .
O=C(/C=C/c1ccccc1[N+](=O)[O-])Nc1ccccc1 | 8.5% | -1.6%
Cc1ccc(CC(=O)Nc2c(C(=O)N3CCN(c4ccccc4F)CC3)oc3ccccc23)cc1 | 44.7µM* | .
COc1cccc(Nc2nc(N)nc(C(F)(F)F)n2)c1 | -31.8% | -1.6%
Cc1ccc2cccc(NC(=O)c3ccc(-c4cccc(Cl)c4)o3)c2n1 | 1.3% | .
Cc1c(Cl)cccc1NC(CC(=O)c1ccccc1)C(=O)OCC(=O)c1cccs1 (stereo not drawn) | 8.91µM* | -28.6%
CCC(=O)c1cn(CC(=O)Nc2ccc(C)cc2)c2ccccc12 | 100µM* | 0.6%
COC(=O)c1cccc(CN2C(=O)SC(Nc3ccccc3C)C2=O)c1 (stereo not drawn) | 4.3% | .
COCCn1c(-c2ccc(-c3ccccc3Cl)o2)nc2c1c(=O)[nH]c(=O)n2CC(C)C | 31.6µM* | 1.2%
COc1ccc(-n2c(=O)c3ccc(C(=O)NCc4ccc(C)cc4)cc3n(Cc3ccc(F)cc3Cl)c2=O)cc1 | 0.4% | .
COc1ccc(CN2CCNC(=O)C2CC(=O)NCCCn2nnc3ccccc32)cc1C (stereo not drawn) | -16.9% | ?
Cc1oc(-c2ccc(Cl)cc2)nc1CS(=O)CC(=O)NCc1ccccc1 (stereo not drawn) | 0.0% | -4.6%
Cc1ccc(C(=O)Nc2ccccc2N2CCCCC2)cc1[N+](=O)[O-] | 0.4% | 0.9%
CC1=C(C(=O)Nc2cccc(C(F)(F)F)c2)C(c2ccccn2)n2ncnc2N1 (stereo not drawn) | 3.2% | .
CC(C)(C)c1ccc(CN2N=Nc3ccccc3S2(=O)=O)cc1 | 12.6µM* | -1.3%
COc1cccc(OC)c1NC(=O)Cn1nc(-c2ccc3c(c2)OCCO3)ccc1=O | 0.4% | -1.3%
COC(=O)C1(C)NC(c2ccc(Cl)cc2)C2C(=O)N(c3ccccc3)C(=O)C21 (stereo not drawn) | ? | -0.5%
CCS(=O)(=O)Nc1cccc(C2=NN(S(=O)(=O)c3ccc(C)cc3)C(c3ccco3)C2)c1 (stereo not drawn) | ? | 2.5%
Cc1cc(Br)ccc1NC(=O)CN1C(=O)C2CC=CCC2C1=O (stereo not drawn) | 12.6µM* | -2.6%
S=c1nc(-c2ccccc2)n(CCCn2ccnc2)c2c1CCCC2 | 44.7µM* | 1.0%
CCOc1ccc(S(=O)(=O)c2cn(Cc3ccc(C)cc3)c3ccc(OC)cc3c2=O)cc1 | -4.9% | .
COc1cc(C2C3=C(CC(c4ccco4)CC3=O)Nc3ccccc3N2C(C)=O)cc(OC)c1OC (stereo not drawn) | 79.4µM* | -5.5%
SMILES | Sm TGR block | SARS PLpro yeast
CCc1ccc(-c2nc(CSCC(=O)NCc3ccco3)c(C)o2)cc1 | 28.2µM* | -0.8%
O=C(NCCO)c1ccc2nc(-c3ccco3)c(-c3ccco3)nc2c1 | 1.78µM* | -11.4%
CCOC(=O)N1CCc2c(sc3c2c(=O)n(-c2ccc(Cl)cc2)c(=O)n3CC(=O)Nc2ccccc2)C1 | -0.5% | .
Cc1cc(NC(=O)CCc2nc3cccnc3n2-c2ccccc2)ccc1Br | -3.7% | .
CCOc1ccc(NC(=O)N2CC3CCCN3c3ccccc32)cc1 (stereo not drawn) | 0.1% | .
CC(C)Sc1nc(SCC(=O)NCc2ccco2)c2c3c(sc2n1)COC(C)(C)C3 | 28.2µM* | 4.0%
Cc1nc2sc(C(=O)O)c(N)c2c2c1COC(C)(C)C2 | 0.0% | 1.7%
COc1ccc(C(=O)CSc2ccc(-c3ccco3)nn2)cc1 | 31.6µM* | -35.0%
COC(=O)C(C)Sc1nnc2cc(C)c3cc(C)cc(C)c3n12 (stereo not drawn) | -2.4% | .
CC(=O)c1ccc(N2CCN(C(=O)Cn3ncc4c3-c3ccccc3OC4)CC2)cc1 | -4.6% | .
Cc1ccc(C)c(N2CCN(C(=O)c3ccc4nc(N5CCOCC5)sc4c3)CC2)c1 | -25.5% | -2.6%
O=C(O)C1(S(=O)(=O)CCC(F)=C(F)F)CC1 | 31.6µM* | 0.5%
COc1ccc(/C=C(\C#N)c2nc(-c3cc4c(ccc5ccccc54)oc3=O)cs2)cc1O | 3.4% | .
CCc1ccc(-n2c(C)nc3cc(C(=O)NCCc4ccccc4)ccc32)cc1 | 11.6% | .
O=C1NC(=S)N(c2ccccc2F)C(=O)/C1=C\c1cccs1 | 7.94µM* | -54.6%
CCN(C(=O)C1CCC(CNS(=O)(=O)c2cccc3nsnc23)CC1)c1cccc(C)c1 (stereo not drawn) | 3.6% | .
O=C(c1ccc(Cl)cc1)C(CN1CCCC1)c1ccccc1 (stereo not drawn) | 28.2µM* | -20.0%
O=C(OCc1cnc(Cl)s1)c1ccccc1Cl | 1.4% | 6.1%
COc1ccc(CCNC(=O)CCNC(=O)c2ccc(Cl)cc2)cc1OC | -20.6% | -24.6%
O=C(NCCc1ccc(Cl)cc1)c1nnc(Cc2ccc(F)cc2)o1 | 3.2% | .
O=C(O)c1ccc(Cn2cnc3scc(-c4ccccc4)c3c2=O)cc1 | -2.7% | -0.1%
COc1ccc(C)cc1NC(=O)Cn1cc(S(=O)(=O)N2CCC(C)CC2)c2ccccc2c1=O | 0.0% | .
CCCc1nc2sc3c(SCC(=O)NCc4ccco4)ncnc3c2c2c1CCC2 | 15.8µM* | 5.2%
CCN(CC)S(=O)(=O)c1ccc2c(c1)N(CC(=O)N1CCN(c3cccc(OC)c3)CC1)C(=O)CO2 | 7.8% | .
CC1CN(C(=O)Nc2ccc(C(=O)NCc3cccc(F)c3)cc2)c2ccccc2S1 (stereo not drawn) | 5.5% | .
SMILES | Sm TGR block | SARS PLpro yeast
O=C(Nc1ccc(Cl)cc1)c1cnn2c1NC(c1ccccc1)=CC2c1ccccc1 (stereo not drawn) | -2.0% | .
CCOc1ccccc1NC(=O)CN1c2ccccc2S(=O)(=O)c2ccccc21 | 1.5% | .
Cc1cc(C)c2c(c1)NC(C(=O)O)C1CC=CC21 (stereo not drawn) | 0.631µM* | 3.2%
CC(=O)Nc1cccc(N2C(=O)CC(N3CCC(C(=O)N4CCCCC4)CC3)C2=O)c1 (stereo not drawn) | 20µM* | 0.4%
Cc1ccccc1-c1nnn(CC(=O)Nc2ccc3c(c2)OCO3)n1 | -3.3% | -0.3%
O=C(CN(Cc1ccco1)C(=O)Cn1nnc(-c2cccs2)n1)NCc1ccccc1 | 17.8µM* | -0.7%
COc1ccc(-c2nc3c(c(SCC(=O)N4CCCCC4)n2)Cc2c(CO)cnc(C)c2O3)cc1 | -27.7% | .
CCCn1ccc2c(OCC(=O)Nc3ccccc3C(=O)OCC)cccc2c1=O | -0.3% | .
O=C(COC(=O)c1cccs1)NCc1ccco1 | ? | -1.7%
CCSc1ccccc1C(=O)n1nnc2ccccc21 | 20µM* | .
Cc1cccc(NC(=O)CSc2nc3c(oc4ccccc43)c(=O)n2C(C)C)c1 | 5.6% | .
Cc1nc(N2CCOCC2)[nH]c(=O)c1CCC(C)C | -4.9% | -0.3%
COc1ccccc1/C=N/OCc1cc(C(C)=O)ccc1OC | 11.2µM* | -3.3%
Cc1ccc(Sc2ncnc(N)c2[N+](=O)[O-])cc1 | -12.6% | 9.8%
CC(C)Sc1nc(SCC(=O)O)c2c3c(sc2n1)COC(C)(C)C3 | -1.2% | 0.3%
Cc1cn2c(=O)cc(COC(=O)COc3ccccc3C)nc2s1 | 3.1% | .
O=C(c1ccc(F)cc1)N1CCN(CCc2ccncc2)CC1 | 39.8µM* | .
